aSyn UTR inh = 5' untranslated region of α-synuclein, MLPCN primary screen; alpha-synuclein 5'UTR reporter, inhibitor activity; inhibition, % (tested at 7.5 µM); hit rate 0.82% among 300,000; AID 1813; in the data active = inhibition above about 60%;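 also: H4 neuroglioblastoma cells stably carrying SNCA 5'UTR luciferase fusion; 0% = DMSO wells and 100% = positive control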
BaF3 tox = counter-screen for JAK2V617F inhibitors: parental Ba/F3 viability inhibitors; inhibition, % at 5.6 µM; CellTiter-Glo ATP luminescence; hit rate 1.1% among 220,000;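 active = inhibition above a per-campaign cutoff, the mean inhibition of all tested compounds plus 3 SD, cut at about 27% in these data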;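 also: 0% = DMSO wells and 100% = JAK Inhibitor I control wells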
KLF5 inh = inhibitors of KLF5 expression | inhibition, % at 5 µM | hit rate 0.23% among 290,000 | DLD-1 KLF5 promoter-luciferase reporter, luminescence;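 active = inhibition above a per-plate limit of that plate's mean compound inhibition plus 3 SD, cut at about 60% in these data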;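 also: 0% = DMSO wells and 100% = LY294002 at 200 µM; higher means less KLF5 promoter-driven luciferase light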
APP transl inh = APP translation inhibition; SH-SY5Y APP 5'UTR-luciferase reporter, luminescence; inhibition, % at 2 µM; hit rate 0.82% among 190,000; AID 1285;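 active = inhibition above a set limit, derived from the sample mean plus 3 SD, cut at about 45% in these data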
Ba/F3 V617F tox = lowers viability of Ba/F3 cells expressing EpoR and JAK2V617F. ATP luminescence. inhibition, % at 5.6 µM. hit rate 1.1% among 220,000. AID 1446;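 active = inhibition above the campaign mean plus 3 SD over all tested compounds, cut at about 24% in these data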;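 also: cytokine-independent growth of Ba/F3 cells driven by EpoR plus mutant JAK2; 0% = DMSO-treated cells and 100% = JAK inhibitor I control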
IEC-6 tox-1 = kills IEC-6 intestinal cells in KLF5 counter-screen. IEC-6 cytotoxicity, luminescence viability. hit rate 0.78% among 290,000. AID 1825. inhibition, % at 5 µM;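 also: 0% = plate median of test compound wells and 100% = cytotoxic reference compound wells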
BaF3 tox 2 = reduces parental Ba/F3 viability, JAK2V617F counter-screen. shares compounds with Ba/F3 V617F tox. CellTiter-Glo luminescence; cells kept alive by added IL-3. inhibition, % at 5.6 µM. hit rate 31% among 580. AID 1520;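 active = cell growth inhibition above the hit limit set in the earlier mutant JAK2 cell screen, cut at about 27% in these data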;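 also: plate controls were DMSO-treated cells for no effect and JAK Inhibitor I control wells for full effect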
JAK2V617F conf = confirmation: loss of viability in JAK2V617F-dependent Ba/F3 cells. shares compounds with Ba/F3 V617F tox. AID 1521. hit rate 66% among 580. Ba/F3 EpoR-JAK2V617F viability, CellTiter-Glo luminescence. inhibition, % at 5.6 µM;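 active = mean inhibition above the hit cutoff derived in the earlier primary screen, cut at about 25% in these data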;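 also: 0% = DMSO-treated cells and 100% = JAK inhibitor I control wells; higher means lower luminescence from reduced cell ATP and viability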
KLF5 confirm = confirmation of KLF5 inhibitors. DLD-1 KLF5 promoter firefly luciferase reporter, luminescence. shares compounds with KLF5 inh. hit rate 79% among 610. inhibition, % at 4 µM;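 active = inhibition above a set limit taken from the earlier primary screen, cut at about 63% in these data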;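 also: 0% = DMSO wells and 100% = LY294002 at 200 µM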
IEC-6 tox-2 = rat IEC-6 cytotoxicity, KLF5 inhibitor counter-screen; shares compounds with KLF5 inh; inhibition, % at 4 µM; hit rate 56% among 610; IEC-6 rat intestinal cells, viability luminescence; in the data active = inhibition above about 23%;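 also: cells exposed to compounds for 48 hours before viability read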
IEC-6 cytotox cf = IEC-6 cytotoxicity, confirmation assay; shares compounds with IEC-6 tox-1; IEC-6 rat intestinal epithelial viability, luminescence; inhibition, % at 5 µM; hit rate 63% among 1,900; AID 1907;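 also: 0% = vehicle and 100% = reference cytotoxic drug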
The depositor's hits bear a star; . = not tested or not shown. Only some compounds are listed: those with a hit (about 2.2% of all), similar ones and a draw of the others. Rule as the data show it, unless noted: active = inhibition above about 22%; inactive = the rest.

SMILES	aSyn UTR inh	BaF3 tox	KLF5 inh	APP transl inh	Ba/F3 V617F tox	IEC-6 tox-1	BaF3 tox 2	JAK2V617F conf	IEC-6 cytotox cf	others
CC(=O)c1ccc(N2CCN(C(=O)c3ccc4ccccc4n3)CC2)cc1	32.9	11.1	-0.3	5.0	75.6*	-3.2	-2.3	-4.6	.
CCOCCCNC(=O)/C(C#N)=C/c1cc(Br)c(O)c(Br)c1	-68.6	10.1	39.5	.	64.4*	23.5*	13.9	55.0*	10.5
CN1C(=O)c2ccc(C(=O)Nc3nccs3)cc2C1=O	10.5	-0.7	-35.6	-9.1	-4.5	-1.7	.	.	.
O=C(CNC(=O)c1ccco1)N=Nc1c(O)n(CCc2ccccc2)c2ccccc12	48.4	67.8*	71.1*	.	73.9*	85.2*	.	.	67.4*	KLF5 confirm=83.1*;IEC-6 tox-2=71.5*
COc1ccc(CCNc2nnc(Sc3nnnn3-c3ccccc3)s2)cc1OC	119.6*	96.3*	65.0*	93.9*	93.4*	92.6*	.	.	77.0*	KLF5 confirm=80.5*;IEC-6 tox-2=70.4*
CC(=O)N(c1ccccc1C)C1CCCC1	-3.5	4.3	-54.6	-9.7	2.0	1.0	.	.	.
Cc1ccc2c(CN(C)Cc3ccc(OC(F)F)cc3)cc(=O)oc2c1C	0.8	.	1.2	.	.	3.6	.	.	.
CC[n+]1c(/C=C/Nc2ccccc2)oc2ccc(OC)cc21	-13.0	19.7	-11.3	-9.7	11.5	-2.4	.	.	.
FC(F)(F)c1n[nH]c(=S)n1/N=C/c1ccco1	9.3	0.3	6.3	11.3	35.5*	-4.4	-7.7	-10.0	.
Cc1ccc(C(=O)N/N=C/c2c(O)ccc3ccccc23)cn1	62.5*	.	93.9*	.	.	38.7*	.	.	32.7*	KLF5 confirm=84.9*;IEC-6 tox-2=14.9
Cn1cc(C(=O)N/N=C/c2ccc3c(c2)OCO3)c2ccccc21	-275.8	19.4	32.0	.	47.7*	52.7*	12.5	22.8	47.9*
Cc1ccc(N(C(=O)CCl)C(C(=O)NC2CCCCC2)c2cccnc2)cc1C (stereo not drawn)	21.6	-2.9	-10.7	30.4	85.9*	79.8*	76.6*	100.0*	63.1*
CN(C)/C(=N\S(=O)(=O)c1ccc(Cl)cc1)c1ccc(F)cc1	6.3	.	-34.3	.	.	-5.6	.	.	.
COc1cccc(CNC(=O)CS(=O)(=O)Cc2nc(-c3ccc(C)cc3)oc2C)c1OC	5.0	.	12.4	.	.	6.4	.	.	.
Cn1c(=N)n(CC(=O)c2ccc(Br)cc2)c2ccccc21	36.3	.	.	.	.	.	.	.	.
CCN(CC)CCNC(=O)c1cc2c(=O)n(CC)c3ccccc3c2s1	-124.6	.	-49.3	.	.	17.5	.	.	.
COC(=O)c1ccc(Oc2cc(C)nc(-n3nc(C)cc3C)n2)cc1	65.2*	65.8*	82.0*	93.5*	74.4*	23.1*	.	.	45.3*	KLF5 confirm=80.6*;IEC-6 tox-2=19.9
Cc1ccc(C23CC4CC(CC(CC(=O)N5CCOCC5)(C4)C2)C3)cc1	2.7	5.3	1.4	10.6	96.8*	-2.2	2.7	15.8	.
Cc1ccc(Oc2cc(NN3CCCCC3)c([N+](=O)[O-])cc2[N+](=O)[O-])c(Cl)c1	35.1	.	-25.5	.	.	-1.9	.	.	.
CCC(=O)N1CCc2cc(S(=O)(=O)CCC(=O)NCCc3ccc(S(N)(=O)=O)cc3)ccc21	-15.0	.	-23.5	.	.	1.4	.	.	.
O=C(N/N=C/c1cc(Br)c(O)c(Br)c1O)c1ccc2c(c1)OCCO2	38.8	.	-19.6	.	.	12.1	.	.	.
COc1ccc(/C=N/NC(=O)c2c(C)nc3ccc(Br)cn23)cc1OC	-27.3	-0.7	14.7	.	-2.4	3.9	.	.	.
OC1(c2cccs2)CN(c2ccccc2)C2=[N+]1CCCC2 (stereo not drawn)	14.7	8.0	-27.8	-8.2	0.1	-1.3	.	.	.
CCCCn1c(N)c(N(CC(C)C)C(=O)c2oc3ccc(Br)cc3c2C)c(=O)[nH]c1=O	-6.0	.	.	.	.	.	.	.	.
Cc1ccccc1OCCc1c(C)[nH]c(=S)[nH]c1=O	34.4	75.2*	81.7*	92.0*	72.5*	84.2*	.	.	56.3*	KLF5 confirm=78.4*;IEC-6 tox-2=54.9*
SMILES	aSyn UTR inh	BaF3 tox	KLF5 inh	APP transl inh	Ba/F3 V617F tox	IEC-6 tox-1	BaF3 tox 2	JAK2V617F conf	IEC-6 cytotox cf	others
COCCN1CCN(C(=O)C2CCC(=O)N(Cc3ccccc3OC)C2)CC1 (stereo not drawn)	4.5	.	-1.9	.	.	0.1	.	.	.
O=C1C=C(Nc2ccc(O)cc2)C(=O)c2ccccc21	67.5*	3.2	-127.7	.	49.2*	25.2*	22.5	76.2*	7.0
Cc1ccc(C(=O)N/N=C/c2ccc(-c3cccc(C(F)(F)F)c3)o2)cn1	65.2*	-1.6	35.3	.	39.0*	28.0*	57.8*	91.3*	37.3*
NS(=O)(=O)c1ccc(N=Nc2c(O)ccc3ccccc23)cc1	-0.1	9.1	-48.8	9.3	2.2	3.8	.	.	.
O=C(NCCc1ccccc1)c1ccc2c(c1)OCCO2	105.8*	.	96.9*	.	.	2.5	.	.	.	KLF5 confirm=95.1*;IEC-6 tox-2=-3.8
c1ccc(N2OCC3Cn4c(nc5ccccc54)C32)cc1 (stereo not drawn)	-63.7	.	.	.	.	.	.	.	.
Nc1ccccc1NC1=CC(=O)CC(c2ccccc2)C1 (stereo not drawn)	-4.1	21.6	14.1	-21.6	23.4*	30.7*	-1.7	-3.7	1.7
Cc1ccc(/C=C/C(=O)NCCc2ccccc2)o1	-98.5	.	-33.6	.	.	-0.6	.	.	.
COc1ccc(-c2cnc3c(c2)CCC3(C#N)C#N)cc1	29.3	8.7	18.7	62.5*	38.3*	69.9*	1.1	77.7*	5.8
Cc1cccc(Nc2nc(N)nc(CCl)n2)c1C	3.2	3.5	-22.2	.	99.6*	101.7*	4.5	98.4*	1.0
CCCCCc1nc2c(c3c1CCCC3)CCCC2	43.2	0.9	-40.2	.	-3.6	-2.0	.	.	.
Cc1cccc(/C=N/NC(=O)c2ccc3c(c2)OCCO3)c1O	58.3	.	69.8*	.	.	99.1*	.	.	18.0	KLF5 confirm=39.0;IEC-6 tox-2=14.2
Oc1ccccc1-c1csc(-c2ccccc2)n1	-121.7	2.6	-13.3	-115.5	-1.0	8.4	.	.	.
Cc1ccc(S(=O)(=O)Oc2ccccc2/C=N/NC(N)=S)cc1	58.5	71.5*	65.2*	91.0*	81.7*	58.2*	.	.	-1.1	KLF5 confirm=73.0*;IEC-6 tox-2=57.1*
Cc1ccc(NC(=O)c2ccc(OCC3CCCO3)cc2)nc1 (stereo not drawn)	-36.4	.	.	.	.	.	.	.	.
COC(=O)C1=C(CN2CCCc3ccccc32)NC(=O)NC1c1ccc(F)cc1 (stereo not drawn)	79.2*	4.5	84.5*	35.4	-1.5	-4.0	.	.	.	KLF5 confirm=72.3*;IEC-6 tox-2=7.4
CC1CC(C)CN(C(=O)Cn2c(=O)n(CCCC(=O)NCc3ccco3)c(=O)c3sccc32)C1 (stereo not drawn)	-13.6	.	-4.5	.	.	2.0	.	.	.

High-throughput results as filed in PubChem BioAssay.
